Source: the supplement of paper PMC10849652
Targets with a hit are over-represented here; the source holds about 8,800 in all. About 0.5% of all pairs of compound and target were hits.

What was measured:
Assay in all cases: log2 fold change, soluble protein after heating vs DMSO (PISA); higher = thermal stabilisation; K562 lysate, 10 uM; active = over 0.2 and 3.5 SD of the protein, either way, in both replicates (recomputed)
[1] = compound: C1=CC=C(C=C1)[C@H](COC2=CC3=C(C=C2)NC(=O)N3)NC(=O)C4=CC=CN(C4=O)CC5=CC(=C(C=C5)F)F
Summary of the method: (§1)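 Quantification was by TMTpro 16plex LC-MS/MS with equalised channel sums, applied to the supernatant after 21,000xg for 90 min. Samples were crude K562 extract at 1 mg/mL protein in PBS pH 7.4 with 1 mM MgCl2, treated with 10 μM compound for 30 min, heated for 3 min across 48°C-58°C, pooled and brought to 0.5% NP-40 at 4°C. Values are log-two fold changes in thermal stability relative to solvent controls, from duplicates.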

[2] = compound: CC1=C(SC2=C1C(=N[C@H](C3=NN=C(N32)C)CC(=O)N)C4=CC=C(C=C4)Cl)C
Summary of the method: as §1

[3] = compound: CC1=C2C(=CC=C1)N=C(N(C2=O)C3=CC=CC=C3C)CN4C=NC5=C(N=CN=C54)N
Summary of the method: as §1

[4] = compound: Cc1sc2c(c1C)C(c1ccc(Cl)cc1)=N[C@@H](CC(=O)OC(C)(C)C)c1nnc(C)n1-2
Summary of the method: as §1

[5] = compound: c1ccc([C@@H]2C[C@H]2NC2CCNCC2)cc1
Summary of the method: as §1

Measured: log2 fold change

ATP11A (UniProt P98196)
inactive: [1] 0.04 | [2] -0.014 | [3] -0.004 | [4] 0.005 | [5] -0.026

CAD (UniProt P27708)
UniProt P27708, sequence (P27708 whole entry, looked up): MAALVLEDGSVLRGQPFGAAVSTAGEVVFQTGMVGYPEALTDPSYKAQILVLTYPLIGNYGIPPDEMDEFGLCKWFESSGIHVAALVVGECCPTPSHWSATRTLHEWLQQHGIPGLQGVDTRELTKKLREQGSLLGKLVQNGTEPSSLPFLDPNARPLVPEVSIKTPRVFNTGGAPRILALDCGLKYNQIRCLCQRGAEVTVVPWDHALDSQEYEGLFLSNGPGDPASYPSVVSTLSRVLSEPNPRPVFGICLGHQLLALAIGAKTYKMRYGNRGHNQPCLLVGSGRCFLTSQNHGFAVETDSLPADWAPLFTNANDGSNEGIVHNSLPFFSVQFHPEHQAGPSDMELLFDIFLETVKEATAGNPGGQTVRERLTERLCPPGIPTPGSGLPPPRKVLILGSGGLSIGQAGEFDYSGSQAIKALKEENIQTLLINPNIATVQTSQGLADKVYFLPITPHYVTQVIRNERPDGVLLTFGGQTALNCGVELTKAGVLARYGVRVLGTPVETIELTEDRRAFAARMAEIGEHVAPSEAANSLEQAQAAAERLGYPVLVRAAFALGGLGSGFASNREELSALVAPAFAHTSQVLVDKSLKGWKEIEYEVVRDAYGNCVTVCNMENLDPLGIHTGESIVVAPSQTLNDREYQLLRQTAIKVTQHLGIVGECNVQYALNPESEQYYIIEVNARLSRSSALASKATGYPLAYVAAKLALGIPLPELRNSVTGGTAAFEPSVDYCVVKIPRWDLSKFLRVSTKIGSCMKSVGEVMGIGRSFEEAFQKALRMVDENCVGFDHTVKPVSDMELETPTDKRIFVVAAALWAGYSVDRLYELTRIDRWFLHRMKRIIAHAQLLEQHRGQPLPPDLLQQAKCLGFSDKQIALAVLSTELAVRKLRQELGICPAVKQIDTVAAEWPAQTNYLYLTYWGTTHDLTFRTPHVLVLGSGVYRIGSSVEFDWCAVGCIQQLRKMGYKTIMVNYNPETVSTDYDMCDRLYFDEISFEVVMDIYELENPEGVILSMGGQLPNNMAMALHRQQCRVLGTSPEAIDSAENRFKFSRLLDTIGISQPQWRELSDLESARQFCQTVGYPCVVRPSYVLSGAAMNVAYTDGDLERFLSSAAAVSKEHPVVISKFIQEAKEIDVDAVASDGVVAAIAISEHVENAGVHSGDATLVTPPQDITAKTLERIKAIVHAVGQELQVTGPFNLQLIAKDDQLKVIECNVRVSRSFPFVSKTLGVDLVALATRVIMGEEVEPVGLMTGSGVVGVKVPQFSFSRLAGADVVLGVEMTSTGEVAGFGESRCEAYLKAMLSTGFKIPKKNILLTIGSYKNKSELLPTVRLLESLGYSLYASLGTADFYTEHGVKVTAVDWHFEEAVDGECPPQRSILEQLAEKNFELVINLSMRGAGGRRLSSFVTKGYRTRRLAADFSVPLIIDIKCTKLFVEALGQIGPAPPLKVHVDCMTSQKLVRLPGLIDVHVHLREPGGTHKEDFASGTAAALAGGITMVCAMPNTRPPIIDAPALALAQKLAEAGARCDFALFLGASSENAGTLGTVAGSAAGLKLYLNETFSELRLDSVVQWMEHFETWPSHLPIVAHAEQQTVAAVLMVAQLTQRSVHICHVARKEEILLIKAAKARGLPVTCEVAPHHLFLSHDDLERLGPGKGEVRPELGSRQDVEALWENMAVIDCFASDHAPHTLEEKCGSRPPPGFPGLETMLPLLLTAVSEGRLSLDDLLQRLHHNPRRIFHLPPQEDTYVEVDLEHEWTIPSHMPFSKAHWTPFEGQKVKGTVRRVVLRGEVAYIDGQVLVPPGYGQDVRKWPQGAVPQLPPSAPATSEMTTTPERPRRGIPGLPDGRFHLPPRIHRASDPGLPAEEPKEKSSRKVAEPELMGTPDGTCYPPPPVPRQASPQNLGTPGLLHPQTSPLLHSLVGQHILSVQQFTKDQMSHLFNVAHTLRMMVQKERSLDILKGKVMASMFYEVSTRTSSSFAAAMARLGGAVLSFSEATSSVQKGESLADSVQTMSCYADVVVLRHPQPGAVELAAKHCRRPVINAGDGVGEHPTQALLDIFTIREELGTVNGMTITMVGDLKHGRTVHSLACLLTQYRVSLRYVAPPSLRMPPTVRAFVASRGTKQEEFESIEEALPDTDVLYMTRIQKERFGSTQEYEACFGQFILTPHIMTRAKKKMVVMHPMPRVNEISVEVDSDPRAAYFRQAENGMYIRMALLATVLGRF
inactive: [1] -0.011 | [2] 0.009 | [3] 0.003 | [4] 0.022 | [5] 0.002

CCDC130 (UniProt P13994)
inactive: [1] 0.01 | [2] 0.038

CHCHD7 isoform 4 (UniProt Q9BUK0)
UniProt Q9BUK0, sequence (Q9BUK0 whole entry, looked up): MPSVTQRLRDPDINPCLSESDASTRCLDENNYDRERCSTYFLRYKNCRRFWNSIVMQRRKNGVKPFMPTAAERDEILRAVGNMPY
inactive: [1] 0.08 | [2] -0.052 | [3] 0.074 | [4] -0.071 | [5] -0.22

CCAR2 (UniProt Q8N163)
inactive: [1] 0.001 | [2] 0.005 | [3] -0.007 | [4] 0.003 | [5] 0.004

C16orf70 (UniProt Q9BSU1)
inactive: [1] -0.007 | [2] -0.073 | [3] -0.071 | [4] 0.033

CBX1 (UniProt P83916)
inactive: [1] 0.031 | [2] -0.03 | [3] 0.032 | [4] 0.009 | [5] 0.13

CANX isoform 2 (UniProt P27824)
inactive: [1] 0.05 | [2] -0.022 | [3] -0.005 | [4] -0.027 | [5] -0.046

CCP110 (UniProt O43303)
UniProt O43303, sequence (O43303 whole entry, looked up): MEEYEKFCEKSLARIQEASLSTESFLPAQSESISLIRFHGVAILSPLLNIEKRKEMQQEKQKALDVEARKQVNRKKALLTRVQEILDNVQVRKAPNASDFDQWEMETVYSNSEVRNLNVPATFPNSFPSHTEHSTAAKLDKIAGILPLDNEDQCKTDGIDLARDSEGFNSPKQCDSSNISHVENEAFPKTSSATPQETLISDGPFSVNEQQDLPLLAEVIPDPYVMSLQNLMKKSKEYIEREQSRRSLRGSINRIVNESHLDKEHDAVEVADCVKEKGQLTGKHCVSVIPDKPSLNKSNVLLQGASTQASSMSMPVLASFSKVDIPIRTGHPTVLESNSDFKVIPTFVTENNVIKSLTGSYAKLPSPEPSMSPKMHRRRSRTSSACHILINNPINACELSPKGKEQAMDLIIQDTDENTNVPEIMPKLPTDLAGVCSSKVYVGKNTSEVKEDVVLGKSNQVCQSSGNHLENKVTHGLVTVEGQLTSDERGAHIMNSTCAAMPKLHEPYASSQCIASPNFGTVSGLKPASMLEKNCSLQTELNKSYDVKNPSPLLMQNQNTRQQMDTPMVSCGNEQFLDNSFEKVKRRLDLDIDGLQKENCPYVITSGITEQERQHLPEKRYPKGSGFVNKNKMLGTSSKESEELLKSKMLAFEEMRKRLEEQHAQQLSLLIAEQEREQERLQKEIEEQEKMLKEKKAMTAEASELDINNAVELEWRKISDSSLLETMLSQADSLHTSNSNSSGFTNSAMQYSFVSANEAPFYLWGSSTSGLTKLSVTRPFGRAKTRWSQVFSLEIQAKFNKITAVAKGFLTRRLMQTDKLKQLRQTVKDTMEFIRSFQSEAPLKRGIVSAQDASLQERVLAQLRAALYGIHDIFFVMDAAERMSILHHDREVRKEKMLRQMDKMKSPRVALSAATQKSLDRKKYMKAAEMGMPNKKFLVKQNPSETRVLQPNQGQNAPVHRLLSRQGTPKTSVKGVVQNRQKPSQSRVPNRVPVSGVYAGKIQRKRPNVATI
inactive: [1] -0.026 | [2] 0.093 | [3] 0.104 | [4] -0.143

CDC123 (UniProt O75794)
inactive: [1] -0.035 | [2] 0.02 | [3] -0.038 | [4] 0.073 | [5] 0.004

CDC42BPA isoform 6 (UniProt Q5VT25)
inactive: [1] 0.008 | [2] -0.003 | [3] -0.008 | [4] 0.026 | [5] 0.052

ATP2B4 (UniProt P23634)
inactive: [1] -0.021 | [2] 0.036 | [3] 0.059 | [4] 0.029 | [5] -0.081

CAMKK1 isoform 2 (UniProt Q8N5S9)
inactive: [1] 0.006 | [2] 0.03 | [3] 0.011 | [4] 0.071 | [5] -0.103

CDC25C (UniProt P30307)
inactive: [1] 0.018 | [2] -0.011 | [3] 0.023 | [4] 0.07 | [5] 0.027

CEP120 (UniProt Q8N960)
inactive: [1] -0.074 | [2] 0.097 | [3] 0.145 | [4] -0.169 | [5] 0.184

CCNC (UniProt P24863)
inactive: [1] 0.045 | [2] -0.09 | [3] -0.035 | [4] -0.036 | [5] -0.129

CCDC22 (UniProt O60826)
UniProt O60826, sequence (O60826 whole entry, looked up): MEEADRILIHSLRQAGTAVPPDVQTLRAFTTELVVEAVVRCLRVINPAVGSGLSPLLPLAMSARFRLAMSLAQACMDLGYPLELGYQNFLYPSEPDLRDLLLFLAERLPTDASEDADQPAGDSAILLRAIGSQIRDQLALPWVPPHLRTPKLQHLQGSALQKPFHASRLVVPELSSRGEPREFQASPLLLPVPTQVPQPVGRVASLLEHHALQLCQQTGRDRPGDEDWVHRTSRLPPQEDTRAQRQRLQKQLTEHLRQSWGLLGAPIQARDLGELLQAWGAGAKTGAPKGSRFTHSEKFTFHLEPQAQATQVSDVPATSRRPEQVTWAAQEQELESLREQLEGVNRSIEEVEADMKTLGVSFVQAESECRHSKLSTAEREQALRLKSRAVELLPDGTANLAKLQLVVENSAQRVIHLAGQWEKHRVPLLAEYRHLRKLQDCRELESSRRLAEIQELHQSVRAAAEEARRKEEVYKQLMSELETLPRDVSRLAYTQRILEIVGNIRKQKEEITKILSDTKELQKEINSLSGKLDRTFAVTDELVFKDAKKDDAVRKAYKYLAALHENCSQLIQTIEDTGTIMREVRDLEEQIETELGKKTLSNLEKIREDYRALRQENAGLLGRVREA
inactive: [1] -0.009 | [2] 0 | [3] -0.044 | [4] 0.053 | [5] 0.032

BUB1B isoform 3 (UniProt O60566)
inactive: [1] -0.013 | [2] -0.005 | [3] 0.027 | [4] -0.003 | [5] 0.02

ATXN2 (UniProt Q99700)
inactive: [1] 0.013 | [2] 0.016 | [3] 0.075 | [4] -0.02 | [5] -0.021

CDK8 (UniProt P49336)
UniProt P49336, sequence (P49336 whole entry, looked up): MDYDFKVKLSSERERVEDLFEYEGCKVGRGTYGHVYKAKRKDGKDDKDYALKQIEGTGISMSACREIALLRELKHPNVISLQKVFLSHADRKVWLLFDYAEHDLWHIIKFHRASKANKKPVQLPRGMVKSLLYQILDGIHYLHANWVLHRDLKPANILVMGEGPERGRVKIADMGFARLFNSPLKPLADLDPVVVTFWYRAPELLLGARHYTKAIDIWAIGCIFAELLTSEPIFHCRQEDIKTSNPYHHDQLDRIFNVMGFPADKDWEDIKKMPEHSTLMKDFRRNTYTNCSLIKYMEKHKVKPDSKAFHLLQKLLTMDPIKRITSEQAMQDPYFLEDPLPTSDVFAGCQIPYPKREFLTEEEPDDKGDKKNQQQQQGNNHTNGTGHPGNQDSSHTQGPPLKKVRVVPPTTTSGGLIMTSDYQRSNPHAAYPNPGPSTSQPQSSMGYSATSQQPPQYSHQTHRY
inactive: [1] -0.05 | [2] -0.108 | [3] 0.202 | [4] 0.017 | [5] -0.045

BRAT1 (UniProt Q6PJG6)
inactive: [1] -0.043 | [2] -0.005 | [3] 0.027 | [4] 0.005 | [5] 0.003

CARD9 (UniProt Q9H257)
UniProt Q9H257, sequence (Q9H257 whole entry, looked up): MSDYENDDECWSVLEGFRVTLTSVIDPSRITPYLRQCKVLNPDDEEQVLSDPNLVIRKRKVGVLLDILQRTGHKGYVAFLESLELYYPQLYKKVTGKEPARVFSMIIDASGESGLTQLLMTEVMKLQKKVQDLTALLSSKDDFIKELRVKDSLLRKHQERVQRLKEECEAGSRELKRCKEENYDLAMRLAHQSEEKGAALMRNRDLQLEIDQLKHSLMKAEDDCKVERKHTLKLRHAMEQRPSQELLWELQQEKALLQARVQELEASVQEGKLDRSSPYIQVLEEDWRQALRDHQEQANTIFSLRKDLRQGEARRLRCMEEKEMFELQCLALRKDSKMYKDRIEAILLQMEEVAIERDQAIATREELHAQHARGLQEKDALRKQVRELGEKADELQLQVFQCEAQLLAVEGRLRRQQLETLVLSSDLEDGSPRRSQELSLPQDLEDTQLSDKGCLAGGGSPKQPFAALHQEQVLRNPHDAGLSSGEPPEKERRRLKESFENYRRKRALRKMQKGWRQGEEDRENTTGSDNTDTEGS
inactive: [1] -0.039 | [2] 0.065 | [3] 0.023 | [4] -0.009 | [5] 0.035

ATAD3B (UniProt Q5T9A4)
inactive: [1] 0.082 | [2] -0.033 | [3] -0.021 | [4] 0.047 | [5] 0.172

BORCS5 (UniProt Q969J3)
inactive: [1] -0.12 | [2] 0 | [3] -0.015 | [4] -0.005 | [5] -0.011

CAMKK2 (UniProt Q96RR4)
inactive: [1] 0.002 | [2] -0.047 | [3] 0.072 | [4] 0.051 | [5] -0.013
